These results are taken from PubChem BioAssay (NCI).

“And” between values parts separate entries of the source, which are not always exact repeats. Equal values may be shown once. Compounds without any hit were thinned out: in the full panel of roughly 83,000, 20% have a hit.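 Cell lines were cultured in 96-well plates, exposed to a single compound concentration, and assessed for percent growth 48 hours later.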 The source made the active and inactive calls. Rule for the calls: active = growth percent below 10; inactive = the rest.

For this assay, the system named is MCF7 breast. The assay can be described thus: NCI-60 one-dose screen, 48 h (100 = growth as untreated, 0 = no growth, -100 = all killed). The settings on record: 10 µM unless noted.
In the case of `CC(=O)OC(C)c1cc2c(s1)C(=O)c1ccsc1C2=O` (configuration not stated), the growth is -61.2% [100 µM] (active) and -98.9% [100 µM] (active).

In the case of `Cc1c2c(c(O)c3c(O)cccc13)C(=O)C1(O)C(O)=C(C(=O)NCNc3ccc(C(N)=O)cn3)C(=O)C(N(C)C)C1C2` (configuration not stated), the growth is -81.9% [100 µM] (active) and -89.4% [100 µM] (active).

Regarding `Oc1ccc(/C=C/c2cc(O)cc3c2C(c2cc(O)cc(O)c2)C(c2ccc(O)c(O)c2)O3)cc1` (configuration not stated), the growth was -7.74% [100 µM] (active) and -48.3% [100 µM] (active).

Turning to `O=C1NC(=S)NC1C(Cc1ccccc1)c1ccco1` (configuration not stated), the growth was 19% [100 µM] (inactive) and 3.76% [100 µM] (active).

With `Cc1ccc(/C=N/Nc2ccc3ccccc3n2)s1`, the growth is -79.9% [100 µM] (active) and -100% [100 µM] (active).

As to `COc1cc(Nc2ccc3c(c2)CCC3)nc(OC)n1`, the growth was 22.3% [100 µM] (inactive) and -82.6% [100 µM] (active).

With `C/C(Cl)=N/OC(=O)Nc1ccc(S(N)(=O)=O)c(C)c1`, the growth is -72.4% [100 µM] (active) and -89.8% [100 µM] (active).
